Assay outcomes: PubChem BioAssay, several laboratories
Rows were chosen to be rich in hits. Some 1.3% of all compounds tested hit in one or more screens of this group.
NCOA1 inh – SRC1 coactivator transcriptional activity inhibitors, primary screen, cell-based, luminescence | HEK293 GAL4-SRC1 luciferase reporter | inhibition, % at 3.6 µM | hit rate 0.12% among 360,000;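 active = inhibition above the campaign mean plus 3 SD, with each screening campaign given its own cutoff, cut at about 60% in these data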
COUP-TFII inh – NR2F2 transcriptional activity inhibitors, primary screen, cell-based, luciferase reporter, HEK293T, luminescence; COUP transcription factor 2 (Homo sapiens), P24468; HEK293T NGFI-A luciferase reporter; hit rate 0.7% among 370,000; inhibition, % at 8.6 µM;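 active = inhibition above a per-plate cutoff, mean inhibition of test wells between control levels plus 3 SD, cut at about 38% in these data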;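 note: cells cotransfected with COUP-TFII expression vector driving the NGFI-A reporter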
Gli-Sufu antag – Gli-Sufu pathway antagonists, primary screen, luciferase luminescence, Sufu-KO-LIGHT cells, uHTS. Sufu-KO-LIGHT fibroblasts, Gli luciferase reporter luminescence. inhibition, % at 5 µM. hit rate 0.74% among 340,000;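 active = inhibition above about 55%, limit read from the data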
NR5A2 inv ag – LRH-1 (NR5A2) inverse agonists, primary screen, cell-based, luminescence, HEK293T, StAR-luciferase reporter. hit rate 0.13% among 360,000. LRH-1 transfected, 24 h. inhibition, % at 3.6 µM. AID 602396, 2012;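 active = inhibition above the mean inhibition of all tested compounds plus 3 SD, cut at about 73% in these data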
SRC3 inh – SRC3 coactivator transcriptional activity inhibitors, primary screen, cell-based, luminescence; Nuclear receptor coactivator 3 (Homo sapiens), Q9Y6Q9; HEK293 GAL4-SRC3 luciferase reporter; inhibition, % at 3.6 µM; hit rate 0.17% among 360,000; AID 588352, 2011;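 active = inhibition above a per-campaign cutoff, the mean of all compounds plus 3 SD, cut at about 60% in these data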;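 note: higher means less SRC3-driven luciferase light from the GAL4 reporter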
Target sequence (Q9Y6Q9 whole entry, looked up, the tested form may be a part): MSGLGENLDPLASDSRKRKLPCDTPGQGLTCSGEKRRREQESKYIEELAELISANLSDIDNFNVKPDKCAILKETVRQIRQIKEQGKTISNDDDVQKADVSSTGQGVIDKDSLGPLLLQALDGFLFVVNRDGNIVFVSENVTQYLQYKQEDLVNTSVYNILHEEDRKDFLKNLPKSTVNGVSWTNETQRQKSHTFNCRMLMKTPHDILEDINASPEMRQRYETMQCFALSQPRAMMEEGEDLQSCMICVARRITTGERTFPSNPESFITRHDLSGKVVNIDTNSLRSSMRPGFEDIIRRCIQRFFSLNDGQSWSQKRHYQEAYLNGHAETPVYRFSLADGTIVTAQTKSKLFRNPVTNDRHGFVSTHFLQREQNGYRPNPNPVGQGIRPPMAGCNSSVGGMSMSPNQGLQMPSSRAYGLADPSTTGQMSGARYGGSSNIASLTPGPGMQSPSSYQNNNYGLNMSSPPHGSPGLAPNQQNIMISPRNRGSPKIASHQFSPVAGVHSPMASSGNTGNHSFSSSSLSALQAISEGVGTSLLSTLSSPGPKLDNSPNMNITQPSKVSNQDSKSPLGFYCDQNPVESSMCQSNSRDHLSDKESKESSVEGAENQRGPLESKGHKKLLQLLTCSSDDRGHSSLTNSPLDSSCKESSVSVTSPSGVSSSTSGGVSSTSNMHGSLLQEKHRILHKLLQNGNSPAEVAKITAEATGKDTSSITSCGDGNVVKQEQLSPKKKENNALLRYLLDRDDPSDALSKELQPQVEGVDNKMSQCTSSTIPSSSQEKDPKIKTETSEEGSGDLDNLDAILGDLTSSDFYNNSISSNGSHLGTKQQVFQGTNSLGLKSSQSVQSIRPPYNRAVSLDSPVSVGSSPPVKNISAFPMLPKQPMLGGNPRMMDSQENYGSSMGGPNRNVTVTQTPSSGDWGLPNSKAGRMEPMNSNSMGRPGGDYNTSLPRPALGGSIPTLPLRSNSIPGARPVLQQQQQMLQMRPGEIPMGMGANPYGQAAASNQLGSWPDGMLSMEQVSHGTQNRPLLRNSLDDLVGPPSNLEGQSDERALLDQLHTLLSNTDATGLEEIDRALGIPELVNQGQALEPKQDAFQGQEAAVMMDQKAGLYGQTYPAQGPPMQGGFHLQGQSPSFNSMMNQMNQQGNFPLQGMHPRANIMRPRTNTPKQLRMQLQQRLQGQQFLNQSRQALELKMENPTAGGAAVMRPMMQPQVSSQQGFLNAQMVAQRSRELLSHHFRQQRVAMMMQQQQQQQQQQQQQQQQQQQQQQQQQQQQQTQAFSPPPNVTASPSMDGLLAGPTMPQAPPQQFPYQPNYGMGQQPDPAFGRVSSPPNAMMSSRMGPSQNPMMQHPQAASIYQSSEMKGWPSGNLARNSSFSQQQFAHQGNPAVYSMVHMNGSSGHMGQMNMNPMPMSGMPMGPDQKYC
SRC2 inh – inhibition of GAL4-SRC2 driven luciferase reporter, primary screen, SRC2 inhibitor project, cell-based, luminescence | Nuclear receptor coactivator 2 (Homo sapiens), Q15596 | HEK293 GAL4-SRC2 luciferase reporter | inhibition, % at 9 µM | hit rate 0.17% among 370,000 | AID 651957, 2012;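 active = inhibition above the mean inhibition of all tested compounds plus 3 SD, set per campaign, cut at about 52% in these data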
VP16 Luc counter – Gal4-VP16 luciferase reporter inhibitors, counter-screen for COUP-TFII antagonist project, cell-based, luminescence, HEK293. shares compounds with COUP-TFII inh. hit rate 25% among 2,500. AID 687007, 2013. inhibition, % at 8.5 µM; in the data active = inhibition above about 13%
COUP-TFII conf – NR2F2 transcriptional activity inhibitors, confirmation, cell-based, luciferase reporter, HEK293, triplicate; shares compounds with COUP-TFII inh; HEK293 NGFI-A luciferase reporter, luminescence; inhibition, % at 8.5 µM; hit rate 45% among 2,500; AID 687008, 2013;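 active = mean inhibition over three repeats above a set limit taken from the earlier primary screen, cut at about 38% in these data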
Numbers stand for hits; n = inactive; x = no result given.

SMILES | NCOA1 inh | COUP-TFII inh | Gli-Sufu antag | NR5A2 inv ag | SRC3 inh | SRC2 inh | VP16 Luc counter | COUP-TFII conf
Cc1ccc2c(c1)N(C)/C(=C/c1cccc[n+]1C)S2 | n | 57 | 82 | n | n | n | n | 42
CC[C@H](NC(=O)[C@@H](Cc1ccccc1)NC(=O)[C@H]1O[C@@H](n2ccc(=O)[nH]c2=O)[C@H](O)[C@@H]1O)c1ccccc1 | x | n | x | x | x | n | x | x
O=C(NCCc1c[nH]c2ccccc12)C(=O)NCC(c1cccnc1)N1CCN(c2ccccc2)CC1 (stereo not drawn) | n | 67 | n | n | n | n | n | n
O=C1CCCc2ccccc2N1Cc1ccc(F)cc1 | n | n | n | n | n | n | x | x
C[C@@H]1ON(C)[C@H]2C[C@H]3c4cc(-c5cccc(Cl)c5)ccc4CCN3C[C@@H]12 | x | n | x | x | x | n | x | x
Cc1ccc(S(=O)(=O)n2ccc3c(OCCOCCNCc4ccc(F)cc4)cccc32)cc1 | n | 43 | n | n | n | n | n | n
COc1ccc(CCNC(=O)c2c(N)[nH]c(C(=O)c3ccccc3)c2-c2ccc(N(C)C)cc2)cc1 | x | 44 | x | x | x | x | n | n
COc1ccc(CN2C(=O)C(C)N(C(=O)c3c(F)cccc3F)c3ccccc32)cc1 (stereo not drawn) | n | n | n | n | n | n | x | x
Cc1ccccc1Cn1cc(COC(=O)NCCc2ccccc2)nn1 | x | n | x | x | x | n | x | x
O=C(N[C@@H]1CCCc2c1cnn2-c1ccc(F)cc1F)c1ccccn1 | x | 38 | x | x | x | x | n | n
CC1(C)N=C(N)N=C(N)N1c1ccc(CCCCc2ccccc2)cc1 | n | 70 | x | 80 | n | n | 28 | 62
CCOC(=O)Cn1c2c(c(=N)c3c1CCC3)CCC2 | n | n | n | n | n | n | x | x
COc1ccccc1N1CCN(C(=O)C2CCCN(S(=O)(=O)c3ccc4c(c3)CCCN4C(C)=O)C2)CC1 (stereo not drawn) | n | 44 | n | n | n | n | n | n
COc1cccc(CN2C(=O)C(C)N(C(=O)c3ccccc3)c3ccccc32)c1 (stereo not drawn) | n | 53.5 | n | n | n | n | n | n
COc1ccc(C2CCC3(CCC(=O)N3CCOC(=O)NCc3ccc(Cl)cc3)CC2)cc1 (stereo not drawn) | x | 40 | x | x | x | n | n | n
CC(=O)Oc1ccccc1C(=O)C=Cc1cccc([N+](=O)[O-])c1 | n | 47 | n | n | n | n | n | n
O=C(C1=C[C@H](c2ccccc2)C[C@H](OCCCCO)O1)N1CCN(Cc2ccccc2)CC1 | n | n | n | n | n | n | x | x
COCCn1c(C)cc(C(=O)COC(=O)c2cccc(O)c2)c1C | n | 72.4 | n | n | n | n | 63.8 | 87.1
CCCN(CCC)Cc1cc(=O)oc2ccccc12 | x | n | x | x | x | n | x | x
CC1(C)N=C(N)N=C(N)N1c1ccc(Oc2ccc(Cl)cc2)c(Cl)c1 | n | 69.2 | 64.9 | n | n | n | 15.7 | 65.1
CCN1CCN(C(=O)CN2C(=O)COc3ccc(C)cc32)CC1 | n | n | n | n | n | n | x | x
COC(=O)C1=CC(=O)N2CCN=C2S1 | x | n | x | x | x | n | x | x
C=C(C)CC1(NC(C)c2ccccc2)CCCCC1 (stereo not drawn) | n | 41 | n | n | n | n | n | n
CCN(CC)S(=O)(=O)c1ccc(/C=C/C(=O)Nc2ccc(F)c(F)c2F)cc1 | n | 62.5 | n | n | n | n | n | 47.4
COC(=O)[C@]12C[C@H](CC(=O)NCc3cccs3)C(=O)N(Cc3ccc4c(c3)OCO4)C1=C[C@H](COCc1ccccc1)O[C@@H]2C | x | n | x | x | x | n | x | x
SMILES | NCOA1 inh | COUP-TFII inh | Gli-Sufu antag | NR5A2 inv ag | SRC3 inh | SRC2 inh | VP16 Luc counter | COUP-TFII conf
COC(=O)[C@]12C[C@H](CC(=O)NCCc3ccccc3OC)C(=O)N(Cc3ccccc3)C1=C[C@H](C(C)(C)C)O[C@@H]2C | x | n | x | x | x | n | x | x
O=C(Nc1cccc(S(=O)(=O)N2CCCCC2)c1)c1ccc(OCC2CCCO2)cc1 (stereo not drawn) | n | n | n | n | n | n | x | x
O=Cc1cscc1[B-](F)(F)F | x | n | x | x | x | n | x | x
CCC(=O)N1CCCc2cc(S(=O)(=O)N3CCN(c4ccccc4F)CC3)ccc21 | n | 50 | n | n | n | n | n | n
CC(=NNc1ccc2ccccc2n1)c1ccccn1 | x | 58.8 | x | x | x | n | 33.6 | 73.7
NC(=O)c1cc([N+](=O)[O-])ccc1NCc1ccc(N)cc1 | n | 52.2 | n | n | n | 73.0 | 64.2 | 49.6
COC(=O)C1CCCCN1C(=O)c1cc(COc2cccc3cnccc23)on1 (stereo not drawn) | n | 61 | x | n | n | n | n | 59
COC(=O)c1ccc(Cn2ccc3ccc(-c4ccc5ccn(C(=O)c6ccccc6OC)c5c4)cc32)cc1 | x | n | x | x | x | n | x | x
CCCCCN1C=CC(=C2C(=O)c3ccccc3C2=O)C=C1 | n | 70.0 | 59.1 | n | n | 82.9 | 48.1 | 72.9
CN(C(=O)CN1CCN(c2cc(-c3ccc(-c4ccccc4)cc3)ncn2)CC1)c1ccccc1 | n | 53.8 | x | n | n | n | n | n
O=C(/C=C/c1ccc(S(=O)(=O)N2CCOCC2)cc1)Nc1ccc(F)c(F)c1F | n | n | n | n | n | n | x | x
Cc1nc2ccccn2c1-c1ccnn1S(=O)(=O)c1ccc(F)cc1 | n | 49.0 | n | n | n | n | n | n
CC(C)(C)C(=O)Nc1ccc(-c2cc3cc(Cl)ccc3o2)cc1 | n | 53 | n | n | n | n | n | n
CC(C)CCCCCCCCc1cccc(O)c1C(=O)O | x | n | x | x | x | n | x | x
CC(=O)N1C[C@H]2CON(C)[C@H]2C[C@H]1c1cccc(-c2ccccc2C)c1 | n | 78.4 | n | n | n | n | n | n
O=C(CSc1cc(Cl)ccc1Cl)N/N=C/c1ccc[nH]1 | x | 55.7 | x | x | x | x | n | 38.4
Cc1cc(C(=O)CSc2nnc(-c3cccc(F)c3)n2N)c(C)n1Cc1ccc2c(c1)OCO2 | n | 43.7 | n | n | n | n | n | n
CCCS(=O)(=O)NC(=O)C1(C)CCN(C(=O)/C=C/c2ccccc2)C1 (stereo not drawn) | n | x | x | n | n | x | x | x
CC(=O)c1c(C)[nH]c(C(=O)OCc2ccc([N+](=O)[O-])cc2)c1C | n | n | n | n | n | n | x | x
Cc1cc(N)ccc1NC(=O)c1ccccc1 | n | n | n | n | n | n | x | x
COc1ccc(OC)c(NC(=O)O[C@@H]2CC[C@@]34CCCN3C(=O)CCC[C@H]4C2)c1 | x | n | x | x | x | x | x | x
